# Hit rate of the full screen: of about 310,000 compounds, about 14,000 (4.5%) showed an effect of 50% or more. The effect is printed as a negative number. What follows is part of a selection rich in strong results, with near analogues and random picks from the rest.
# Biological target: human ether-à-go-go-related gene (hERG) potassium channel (human, UniProt Q12809)
# Assay: primary screen, population patch clamp on CHO cells stably expressing hERG; higher = less effect of the substance
# 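Further: peak tail current of the secondary pulse compared with the same well before compound.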
# Sequence of human ether-à-go-go-related gene (hERG) potassium channel (Q12809 whole entry, looked up): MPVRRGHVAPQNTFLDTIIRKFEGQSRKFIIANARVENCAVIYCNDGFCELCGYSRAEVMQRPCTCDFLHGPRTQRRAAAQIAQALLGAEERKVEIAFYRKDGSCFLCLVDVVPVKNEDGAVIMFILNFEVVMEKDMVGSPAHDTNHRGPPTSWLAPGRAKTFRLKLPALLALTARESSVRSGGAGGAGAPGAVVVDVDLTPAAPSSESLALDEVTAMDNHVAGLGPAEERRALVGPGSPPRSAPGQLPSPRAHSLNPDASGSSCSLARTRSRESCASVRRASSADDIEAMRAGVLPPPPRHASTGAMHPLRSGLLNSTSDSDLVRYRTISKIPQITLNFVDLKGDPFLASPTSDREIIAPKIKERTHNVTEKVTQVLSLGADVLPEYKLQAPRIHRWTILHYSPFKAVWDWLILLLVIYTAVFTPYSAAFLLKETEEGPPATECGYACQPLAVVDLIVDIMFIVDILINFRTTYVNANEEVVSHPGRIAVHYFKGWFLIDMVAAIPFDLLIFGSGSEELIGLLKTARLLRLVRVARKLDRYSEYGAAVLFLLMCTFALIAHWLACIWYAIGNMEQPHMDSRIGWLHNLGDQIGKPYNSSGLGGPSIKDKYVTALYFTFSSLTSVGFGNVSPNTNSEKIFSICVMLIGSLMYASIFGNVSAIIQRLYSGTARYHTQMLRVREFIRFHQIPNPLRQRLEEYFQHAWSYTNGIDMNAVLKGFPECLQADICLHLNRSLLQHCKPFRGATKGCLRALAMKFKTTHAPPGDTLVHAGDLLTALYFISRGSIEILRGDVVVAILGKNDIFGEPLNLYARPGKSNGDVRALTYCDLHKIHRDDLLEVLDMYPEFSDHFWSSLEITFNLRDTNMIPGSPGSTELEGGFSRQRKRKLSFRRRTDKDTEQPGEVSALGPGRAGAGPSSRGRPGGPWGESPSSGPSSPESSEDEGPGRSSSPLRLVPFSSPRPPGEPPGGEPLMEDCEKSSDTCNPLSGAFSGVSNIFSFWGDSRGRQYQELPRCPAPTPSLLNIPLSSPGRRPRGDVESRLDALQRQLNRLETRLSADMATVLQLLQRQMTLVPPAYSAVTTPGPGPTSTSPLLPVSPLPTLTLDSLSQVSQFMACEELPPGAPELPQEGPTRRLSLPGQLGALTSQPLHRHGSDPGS
row,Structure (SMILES),"hERG current change (%, negative = inhibition) at 10uM"
1,O=C(O)CN1CCN(CC(=O)O)CCN(CC(=O)O)CCN(CC(=O)O)CC1,7.18%
2,Cc1c(-c2ccccc2)[n+](=O)c(-c2ccco2)c(C)n1[O-],7.02%
3,O=C(Nn1c(-c2ccccc2)nc2ccccc2c1=O)c1ccc([N+](=O)[O-])cc1,-15.4%
4,Cc1ccc(OCC(=O)Nc2cc(-c3nn4c(C)nnc4s3)ccc2C)cc1,-24.7%
5,Cc1cccc(CSCc2ccc(C(=O)NC3CCCC3)o2)c1,-55.5%
6,O=C(NCc1ccccc1)c1ccc(Br)o1,8.67%
7,COc1cccc(-c2cccc(NC(=O)C3CCN(Cc4nccs4)CC3)c2)c1,-37.1%
8,COc1cc(NC(=O)c2ccnc(N)c2)cc(C(=O)Nc2cccc(C(F)(F)F)c2)c1,-31.3%
9,CC(C)(C)C(=O)C1=C(O)C(=O)N(Cc2ccccc2)C1c1ccccc1Cl (centres unmarked),14.1%
10,N#CCCN(CCN1CCCC1)S(=O)(=O)c1ccc(-c2ccc([N+](=O)[O-])cc2)cc1,-79.1%
11,O=C(/C=C/c1ccc2ccccc2n1)N1CCN(S(=O)(=O)c2ccc(F)cc2)CC1,-52.4%
12,COc1cc(OC)nc(Oc2cc(/C=N/O)ccc2OC)n1,0.516%
13,Cl.O=C(CCCN1CCOC(c2ccccc2)C1)c1ccc(F)cc1 (centres unmarked),-60.7%
14,CN1CCc2c(sc3c2C(=O)NC(/C=C/c2ccco2)N3)C1 (centres unmarked),-27.4%
15,CN(C)Cc1nc2ccccc2c(=O)n1CC(=O)Nc1cccc(S(=O)(=O)N2CCOCC2)c1,-14.4%
16,CCOc1ccc(S(=O)(=O)N2CCN(Cc3ccccc3)CC2)cc1,1.61%
17,Cc1ccc(C)c2sc(NC(=O)c3nc4ccccc4s3)nc12,2.76%
18,COC(=O)Cc1ccc(NC(=S)NCc2ccc(F)cc2)cc1,-74.4%
19,COc1cc(OC)c(OC)cc1CNCCc1ccc2c(c1)OCO2.O=C(O)C(=O)O,-8.77%
20,COc1ccc(CCN2C(=O)C(C)=C(C)C2=O)cc1OC,11.7%
21,COC1=CC(=O)C(O)=C(CCCCCCC/C=C/CCCCCCCC2=C(O)C(=O)C=C(OC)C2=O)C1=O,-3%
22,C/C(CC(=O)NC(C)(C)C)=N\NC(N)=S,20%
23,CCOC(=O)N1CCN(c2nc(-c3ccccc3)c3cc(C)ccc3n2)CC1,-8.98%
24,Cc1cccc(C(=O)OCC(=O)NC(=O)Cc2ccccc2)c1O,13.8%
25,COc1ccc(CC2(CO)CCN(Cc3ccc4nsnc4c3)CC2)cc1,-58.9%
26,COC(=O)COc1ccc(S(=O)(=O)N2CCN(c3ccccc3F)CC2)cc1,-3.27%
27,CCOC(=O)c1cc(-c2ccc3c(c2)OCCO3)n[nH]1,20.3%

row,Structure (SMILES),"hERG current change (%, negative = inhibition) at 10uM"
1,O=C(COC(=O)C1CCN(S(=O)(=O)c2cccs2)CC1)c1ccccc1,20.6%
2,O=c1cc(CN2CCN(S(=O)(=O)/C=C/c3ccccc3)CC2)c2ccc(O)cc2o1,-76.8%
3,COc1ccccc1Oc1coc2cc(OC(=O)N3CCOCC3)ccc2c1=O,-56.4%
4,COC(=O)c1ccc(Oc2nc(NC(C)(C)C)nc(N3CCOCC3)n2)cc1,-16.1%
5,c1ccc2c(c1)nnn2-c1ncnc2sc3c(c12)CCCC3,-12.2%
6,Cc1cccc(NC(=S)N(CCN(C)C)Cc2cc3cc(C)ccc3[nH]c2=O)c1,-16.5%
7,Cc1ccc(C(=O)c2c3ccc([N+](=O)[O-])cc3[n+]([O-])n2CCC(N)=O)cc1,-32.6%
8,COC(=O)N[C@H](CC(C)=O)c1cccc(C(F)(F)F)c1,19.5%
9,CCCn1c(=O)[nH]c(=O)c2c1nc(-c1ccc(C#N)cc1)n2CCOC,-2.78%
10,O=C(c1cc2c(=O)n3ccccc3nc2s1)N1CCN(Cc2ccccc2)CC1,-27.7%
11,CCCOc1ccc(NC(=O)CC2C(=O)N(CC)C(=S)N2CCNC(C)=O)cc1 (centres unmarked),-11.5%
12,CC1(C)CC(=O)c2cc(N=C/C(C(=O)c3ccccc3)=C(\O)c3ccccc3)c(=O)oc2C1,17.6%
13,COc1cc2c(cc1OC)C(C)N(Cc1ccc3c(c1)OCO3)CC2 (centres unmarked),-3.76%
14,CS(=O)(=O)N1CCN(c2ccccc2NC(=O)c2ccc3ccccc3c2)CC1,-8.76%
15,CC(=O)N1CCC2(CC1)CC(=O)c1cc(Cl)ccc1O2,-55.2%
16,N/C(=N\OC(=O)/C=C/c1ccccc1)c1ccc(Br)cc1,4.83%
17,O=C(c1sccc1-c1ccccc1)N1CCN(S(=O)(=O)c2ccccc2F)CC1,-49.3%
18,O=S(=O)(c1ccc(OCC(O)CN2CCN(c3ccc(F)cc3)CC2)cc1)N1CCOCC1 (centres unmarked),-18.2%
19,CCC(O)CNc1nc(SC)nc2sc3c(c12)CCN(C)C3 (centres unmarked),0.847%
20,CCCCOCCCn1c(N)c(C(=O)OC(C)COC)c2nc3ccccc3nc21 (centres unmarked),-9.66%
21,O=C(NCCc1cccc(F)c1)C1CCCN(c2nc3ccccc3s2)C1 (centres unmarked),7.76%
22,CCOc1cccc(N2C(=O)CC(N3CCN(c4nc5ccccc5s4)CC3)C2=O)c1 (centres unmarked),5.09%
23,CC(=O)Nc1ccc(NC(=O)COC(=O)c2ccccc2SCC(=O)N2CCCC2)cc1,5.48%
24,CC(C)(C)c1ccc(C(=O)NCCC(=O)N2CCCC2)cc1,16.4%
25,COCCCNC(=O)c1ccc(CS(=O)(=O)c2cccc(C(F)(F)F)c2)o1,-8.62%
26,O=C(CSc1nnc(C2CCCCC2)o1)Nc1ccccc1Cl,-11.5%
